S1P2 blocker: blocks the human S1P2 receptor; O95136; cell-based S1P2 antagonist assay, inhibition at 5 uM; inhibition, % at 5 µM; actives 0.21% (n = 97,000); in the data active means inhibition above about 45%;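 further: CRE beta-lactamase reporter cells expressing human S1P2 stimulated with S1P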
GALR2 antag: antagonists of human galanin receptor 2 (GALR2); O43603; GALR2-expressing cells, antagonist mode; inhibition, % at 4 µM; actives 0.39% (n = 140,000); in the data active means inhibition above about 27%;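 further: cells stimulated with galanin 1-16 at roughly its EC80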
Target sequence (O43603 whole entry, looked up): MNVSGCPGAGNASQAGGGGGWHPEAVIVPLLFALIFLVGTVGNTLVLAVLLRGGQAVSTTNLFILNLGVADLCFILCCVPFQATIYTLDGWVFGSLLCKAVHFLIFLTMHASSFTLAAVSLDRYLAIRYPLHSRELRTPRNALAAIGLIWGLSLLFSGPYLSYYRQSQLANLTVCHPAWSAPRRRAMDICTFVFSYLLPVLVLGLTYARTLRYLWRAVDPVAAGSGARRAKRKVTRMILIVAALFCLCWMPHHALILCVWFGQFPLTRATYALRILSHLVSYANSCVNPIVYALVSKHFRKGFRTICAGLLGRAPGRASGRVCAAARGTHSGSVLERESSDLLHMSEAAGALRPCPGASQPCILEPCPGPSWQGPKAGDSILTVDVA
GALR2 agonist: agonists of human galanin receptor 2 (GALR2); O43603; GALR2-expressing cells, agonist activation read-out; activation, % (test concentration not listed); actives 0.48% (n = 140,000); in the data active means activation above about 5%, passing the limit was not always enough
S1P2 agonist: activates the human S1P2 receptor; actives 0.46% (n = 97,000); activation, % at 4.5 µM; O95136; S1P2-expressing cell line, agonist reporter read-out; in the data active means activation above about 16%
Large screens that a line does not name were inactive. Sampled rows, rich in hits. Any-hit rate of the full collection: about 1.2%.

CCCCN1C=C(C(=O)OC)C(c2ccccc2C(F)(F)F)C(C(=O)OC)=C1	S1P2 agonist 19
Cc1ccc(OCCNC(=O)c2ccco2)cc1C	S1P2 agonist 50
CCC(=O)N1CCN(c2ccc(NC(=O)c3cc4ccccc4o3)cc2Cl)CC1	S1P2 blocker 51
N/C(=N/O)C(c1ccccc1)c1ccccc1	none (no result: S1P2 blocker, S1P2 agonist)
CCOC(=O)c1sc2c(c1C)C(c1cccs1)C1=C(CCCC1=O)N2 (stereo unspecified)	GALR2 agonist 9.2, S1P2 agonist 31
Cc1nc2c(Cl)cccc2[nH]1	none
CCC(C)N(C(=O)Cn1nnc2ccccc21)C(C(=O)Nc1ccc(F)cc1)c1cccc(OC)c1 (stereo unspecified)	none
CC(C)c1ccc(/C=N/Nc2cc(N3CCOCC3)nc(N3CCOCC3)n2)cc1	none (no result: S1P2 blocker, S1P2 agonist)
Cc1cccc(NC(=O)CSc2ncnc3c2oc2ccccc23)c1	none
O=C(NCc1ccccc1)c1ccco1	none
COc1ccccc1OC(=O)c1cc(Cl)nc2ccccc12	none
COc1ccc(C2CC(=O)c3sc(NC(C)=O)nc3C2)cc1 (stereo unspecified)	none (no result: S1P2 blocker, S1P2 agonist)
CCN(CC)c1ncnc2c1ncn2Cc1c(Cl)cccc1Cl	S1P2 agonist 19
COc1ccc(CCNC(=O)COC(=O)/C=C/c2ccc(OC)c(OC)c2)cc1	none (no result: S1P2 blocker, S1P2 agonist)
O=C(c1cc2ccccc2o1)N1CCN(c2ccccc2Cl)CC1	none
COc1ccc(C(=O)OCCNC(=O)c2c(Cl)nc3ccccn23)cc1	S1P2 agonist 21
CCOC(=O)N1CCN(c2ccc(C(=O)CC)cc2F)CC1	none
O=C(CSc1nnc(Nc2ccccc2)s1)Nc1cccc(S(=O)(=O)N2CCCCC2)c1	none (no result: S1P2 blocker, S1P2 agonist)
OC(COCc1ccc(Cl)cc1)CN1CCN(c2ccccn2)CC1 (stereo unspecified)	none (no result: S1P2 blocker, S1P2 agonist)
CCCCCCCCCn1c2c(c(=N)c3c1CCC3)CCC2	S1P2 blocker 79
CC(C)(C)C1CCc2c(C(=O)NNC(=O)CCC(=O)O)csc2C1 (stereo unspecified)	none (no result: S1P2 blocker, S1P2 agonist)
COC(=O)c1c(C)[nH]c(C(=O)/C=C/c2ccccc2)c1C	GALR2 agonist 6.2 (no result: S1P2 blocker, S1P2 agonist)
CCCCCCN1C(=O)C(O)=C(C(C)=O)C1c1ccc(Cl)cc1 (stereo unspecified)	none (no result: S1P2 blocker, S1P2 agonist)
Cn1c(O)c(N=NC(=O)Cn2c(C(F)(F)F)nc3ccccc32)c2ccccc21	none (no result: S1P2 blocker, S1P2 agonist)
O=C(CNC(=O)c1ccccc1)OCc1nc2ccccc2s1	none (no result: S1P2 blocker, S1P2 agonist)
COc1ccc(C(=O)NN(C)c2nc(-c3ccccc3)nnc2C(F)(F)F)cc1	none
COc1cc2c(cc1OC)/C(=C/C#N)NC(C)(C)C2	S1P2 agonist 26
O=C(Nc1ccc(N2CCN(C(=O)c3ccco3)CC2)c(Cl)c1)c1cc2ccccc2o1	S1P2 blocker 65
Cc1ccnc(SCC(=O)Nc2sc3c(c2C#N)CCCC3)n1	S1P2 blocker 47
CCCCNc1cc(C)nc(NCc2ccccc2)n1	S1P2 blocker 57
O=C(Nc1ccc(N2CCN(C(=O)c3ccccc3)CC2)c(Cl)c1)c1ccco1	none
COc1ccccc1OCC(=O)OC/C(O)=C(\C#N)c1nc2ccccc2[nH]1	none (no result: S1P2 blocker, S1P2 agonist)
CS(=O)(=O)N(CC(=O)N/N=C/c1ccc(OCC(=O)N2CCOCC2)cc1)c1ccccc1Cl	none (no result: S1P2 blocker, S1P2 agonist)
O=C(CCC(=O)N1CCc2ccccc21)Nc1ccccc1	S1P2 agonist 58
O=S(=O)(Cc1ccc(Cl)cc1)NCC1CCCO1 (stereo unspecified)	S1P2 agonist 63
Cc1cccc2sc(NNC(=O)c3ccc(S(=O)(=O)N4CCc5ccccc5C4)cc3)nc12	none (no result: S1P2 blocker, S1P2 agonist)
COc1ccccc1NC(=O)CSc1ncnc2c1oc1ccccc12	S1P2 agonist 24
CCOCCOC(=O)c1ccc(-n2cncn2)nc1	none
Cc1ccc(S(=O)(=O)N2CC3(C)CN(S(=O)(=O)c4ccc(C)cc4)CC(C)(C2)C3O)cc1 (stereo unspecified)	GALR2 agonist 5.0 (no result: S1P2 blocker, S1P2 agonist)
CNc1c([N+](=O)[O-])cnn1-c1ccc(C)cc1	none
Clc1ccc(-c2ccc(/C=N/Nc3cc(N4CCOCC4)nc(N4CCOCC4)n3)o2)cc1	GALR2 agonist 30, S1P2 agonist 54
CCOC(=O)C1=C(C)Nc2sc(C(=O)c3ccc(C)cc3)c(N)c2C1c1ccc(C(=O)OC)cc1 (stereo unspecified)	GALR2 agonist 5.5 (no result: S1P2 blocker, S1P2 agonist)
Cc1c(Cc2ccccc2)c(=O)oc2c(CN(C)C)c(O)c(Cl)cc12	GALR2 agonist 8.3 (no result: S1P2 blocker, S1P2 agonist)
CCc1ccc2[nH]c3nc(SCC(=O)NNC(=O)c4ccc(C(C)(C)C)cc4)nnc3c2c1	S1P2 agonist 17
COc1cc2c(cc1OC)-c1cc(N3CCCc4ccccc43)nc(=O)n1CC2	S1P2 agonist 41
